In publication PMC7862700, “An all-to-all approach to the identification of sequence-specific readers for epigenetic DNA modifications on cytosine” one finds binding signal data, which are given here for one sequence.

Assay in all cases: DAPPL (digital affinity profiling via proximity ligation, sequencing); 10 mM Tris-HCl pH 7.5, 50 mM NaCl, 1 mM DTT, 4% glycerol, room temperature, 30 min; GST-TFs on glutathione beads, 16-mer random dsDNA library, 0.1% formaldehyde crosslink after washing; high values mean tight binding
Common to all, as to conditions: protein: recombinant; tags: N-terminal GST; dsDNA, one strand shown

The target in one experiment is T1, ELK1 (Homo sapiens, UniProt P19419 1-428).
T1 sequence: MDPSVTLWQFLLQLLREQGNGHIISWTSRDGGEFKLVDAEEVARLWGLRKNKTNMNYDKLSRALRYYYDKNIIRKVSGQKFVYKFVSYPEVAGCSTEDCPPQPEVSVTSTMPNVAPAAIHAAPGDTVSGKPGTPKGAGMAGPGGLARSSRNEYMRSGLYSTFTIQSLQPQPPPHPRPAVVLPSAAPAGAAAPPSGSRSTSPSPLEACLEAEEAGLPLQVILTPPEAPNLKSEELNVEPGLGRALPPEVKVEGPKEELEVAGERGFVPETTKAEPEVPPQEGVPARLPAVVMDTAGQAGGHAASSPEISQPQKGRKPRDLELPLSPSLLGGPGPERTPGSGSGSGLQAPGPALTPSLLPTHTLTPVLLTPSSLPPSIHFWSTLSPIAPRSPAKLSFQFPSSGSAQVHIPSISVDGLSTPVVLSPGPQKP
The essentials:
(§1)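 The binding signal reported is, for every hexamer, its read frequency for a factor over its read frequency for the tag-only sample. Reads came from pools of yeast-expressed, GST-fused human transcription factors on glutathione beads, barcoded with DNA and mixed with that sample, which were incubated with 200 nmole of a random double-stranded 16-mer DNA library in Tris/NaCl/DTT/glycerol buffer at room temperature for 30 min. After washing, the pools were crosslinked with 0.1% formaldehyde, proximity-ligated with BsaI/T4 ligase for 1 h at 37 °C, PCR-amplified and sequenced on an Illumina NextSeq500.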

The target of a further experiment is T2, GABPA (Homo sapiens, UniProt Q06546 1-454).
T2 sequence: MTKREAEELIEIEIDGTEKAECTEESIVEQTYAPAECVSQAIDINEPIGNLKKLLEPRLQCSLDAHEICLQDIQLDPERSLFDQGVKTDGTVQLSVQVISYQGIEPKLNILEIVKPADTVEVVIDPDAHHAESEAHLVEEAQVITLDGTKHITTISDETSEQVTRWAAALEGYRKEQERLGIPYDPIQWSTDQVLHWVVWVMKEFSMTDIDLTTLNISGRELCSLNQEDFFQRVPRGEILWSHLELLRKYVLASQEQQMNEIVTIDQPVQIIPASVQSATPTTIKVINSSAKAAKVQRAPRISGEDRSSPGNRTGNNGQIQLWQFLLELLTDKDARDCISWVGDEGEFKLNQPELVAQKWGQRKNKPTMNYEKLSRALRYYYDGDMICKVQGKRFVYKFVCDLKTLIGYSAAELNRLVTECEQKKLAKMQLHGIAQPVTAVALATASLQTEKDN
The essentials: as §1

The next experiment concerns the target T3, ERG (Homo sapiens, UniProt P11308 1-479).
T3 sequence: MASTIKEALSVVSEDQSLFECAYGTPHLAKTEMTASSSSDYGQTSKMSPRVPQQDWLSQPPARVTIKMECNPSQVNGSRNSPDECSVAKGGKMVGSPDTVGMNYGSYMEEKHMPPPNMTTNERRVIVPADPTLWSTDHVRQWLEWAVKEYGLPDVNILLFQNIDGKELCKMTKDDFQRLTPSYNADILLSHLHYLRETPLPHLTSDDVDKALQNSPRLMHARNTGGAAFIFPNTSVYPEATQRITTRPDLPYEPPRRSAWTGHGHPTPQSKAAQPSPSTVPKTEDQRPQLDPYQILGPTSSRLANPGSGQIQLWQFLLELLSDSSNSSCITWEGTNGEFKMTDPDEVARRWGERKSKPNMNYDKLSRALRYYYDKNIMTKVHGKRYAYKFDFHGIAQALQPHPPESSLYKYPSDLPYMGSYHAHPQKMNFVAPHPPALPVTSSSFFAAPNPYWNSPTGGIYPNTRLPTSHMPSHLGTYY
The essentials:
as §1

A further experiment concerns the target ELF1 (Homo sapiens, UniProt P32519 1-619). The essentials:
as §1

The target in another experiment is T4, EHF (Homo sapiens, UniProt Q9NZC4 1-300).
T4 sequence: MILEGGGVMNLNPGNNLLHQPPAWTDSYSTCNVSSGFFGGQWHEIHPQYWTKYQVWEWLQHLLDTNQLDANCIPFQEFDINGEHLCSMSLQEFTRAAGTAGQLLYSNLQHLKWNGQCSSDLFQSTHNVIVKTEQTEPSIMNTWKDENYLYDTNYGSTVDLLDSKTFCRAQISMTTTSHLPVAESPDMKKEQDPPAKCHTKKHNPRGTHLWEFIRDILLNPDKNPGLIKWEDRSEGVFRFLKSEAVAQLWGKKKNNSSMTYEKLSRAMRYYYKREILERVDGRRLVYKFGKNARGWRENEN
The essentials: as §1

The next experiment concerns the target SPIB (Homo sapiens, UniProt Q01892 1-262). The essentials:
as §1

The target of the next experiment is T5, FEV (Homo sapiens, UniProt Q99581 1-238).
T5 sequence: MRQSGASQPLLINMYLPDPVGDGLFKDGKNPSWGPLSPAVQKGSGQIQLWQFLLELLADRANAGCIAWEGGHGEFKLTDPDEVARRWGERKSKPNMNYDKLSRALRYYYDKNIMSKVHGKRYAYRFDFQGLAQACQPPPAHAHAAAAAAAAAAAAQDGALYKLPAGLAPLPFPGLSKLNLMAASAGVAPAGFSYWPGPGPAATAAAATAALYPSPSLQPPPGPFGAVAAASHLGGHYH
The essentials:
as §1

The target of the next experiment is ETV5 (Homo sapiens, UniProt P41161 1-510). The essentials: as §1
ETV5, sequence (P41161 whole entry): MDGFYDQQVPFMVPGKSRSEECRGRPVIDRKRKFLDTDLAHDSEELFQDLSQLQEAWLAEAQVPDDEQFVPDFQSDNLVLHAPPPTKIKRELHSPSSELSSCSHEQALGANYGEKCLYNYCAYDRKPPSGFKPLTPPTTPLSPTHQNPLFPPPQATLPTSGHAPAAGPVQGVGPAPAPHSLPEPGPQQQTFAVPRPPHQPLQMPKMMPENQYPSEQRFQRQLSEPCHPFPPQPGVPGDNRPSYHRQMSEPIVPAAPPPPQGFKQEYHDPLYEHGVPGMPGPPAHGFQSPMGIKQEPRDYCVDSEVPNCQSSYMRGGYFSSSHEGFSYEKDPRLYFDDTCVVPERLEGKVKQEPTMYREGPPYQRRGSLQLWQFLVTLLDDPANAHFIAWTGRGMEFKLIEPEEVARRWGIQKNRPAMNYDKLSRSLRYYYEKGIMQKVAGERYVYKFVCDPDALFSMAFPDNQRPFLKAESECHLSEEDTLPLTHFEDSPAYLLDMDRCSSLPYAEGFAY
Another experiment concerns the target ELF4 (Homo sapiens, UniProt Q99607 1-663). The essentials:
as §1

The target of the next experiment is T6, ELK4 (Homo sapiens, UniProt P28324-2 1-405).
T6 sequence: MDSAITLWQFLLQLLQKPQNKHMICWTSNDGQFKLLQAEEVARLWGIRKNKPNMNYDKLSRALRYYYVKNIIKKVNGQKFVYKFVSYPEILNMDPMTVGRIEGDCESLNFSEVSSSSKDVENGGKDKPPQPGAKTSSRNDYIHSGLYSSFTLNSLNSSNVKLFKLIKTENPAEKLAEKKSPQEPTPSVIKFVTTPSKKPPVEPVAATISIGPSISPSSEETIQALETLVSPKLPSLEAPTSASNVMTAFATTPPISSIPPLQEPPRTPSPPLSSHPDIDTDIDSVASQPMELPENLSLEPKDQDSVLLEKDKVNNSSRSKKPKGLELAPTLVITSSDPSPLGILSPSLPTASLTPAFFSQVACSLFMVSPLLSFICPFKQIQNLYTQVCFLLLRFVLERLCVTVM
The essentials:
as §1

The next experiment concerns the target T7, ETV2 (Homo sapiens, UniProt O00321 1-342).
T7 sequence: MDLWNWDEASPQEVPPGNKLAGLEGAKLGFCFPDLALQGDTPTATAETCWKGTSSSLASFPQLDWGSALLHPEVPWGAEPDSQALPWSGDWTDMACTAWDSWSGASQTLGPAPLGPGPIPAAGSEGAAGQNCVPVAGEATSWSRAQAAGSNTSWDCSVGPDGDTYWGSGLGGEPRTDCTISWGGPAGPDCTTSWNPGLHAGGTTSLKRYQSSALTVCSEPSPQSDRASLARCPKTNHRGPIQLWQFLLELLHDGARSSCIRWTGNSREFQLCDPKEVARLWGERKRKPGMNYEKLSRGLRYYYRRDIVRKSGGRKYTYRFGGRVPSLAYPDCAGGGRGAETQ
The essentials: as §1

For another experiment, the target named is T8, ELF3 (Homo sapiens, UniProt P78545 1-371).
T8 sequence: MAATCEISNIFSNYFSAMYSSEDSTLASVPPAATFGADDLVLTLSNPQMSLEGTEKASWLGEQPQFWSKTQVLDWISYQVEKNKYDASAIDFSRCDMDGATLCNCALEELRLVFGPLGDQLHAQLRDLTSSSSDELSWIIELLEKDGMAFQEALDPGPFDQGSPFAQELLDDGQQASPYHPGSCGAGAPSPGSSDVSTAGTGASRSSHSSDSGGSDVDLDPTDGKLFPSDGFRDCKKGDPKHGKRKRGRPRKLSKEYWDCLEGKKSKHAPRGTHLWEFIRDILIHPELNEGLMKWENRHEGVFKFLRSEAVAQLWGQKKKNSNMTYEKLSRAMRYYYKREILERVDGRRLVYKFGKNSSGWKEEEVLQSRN
The essentials: as §1

For the next experiment, the target named is ETV1 (Homo sapiens, UniProt P50549 1-477). The essentials: as §1
ETV1, sequence (P50549 whole entry): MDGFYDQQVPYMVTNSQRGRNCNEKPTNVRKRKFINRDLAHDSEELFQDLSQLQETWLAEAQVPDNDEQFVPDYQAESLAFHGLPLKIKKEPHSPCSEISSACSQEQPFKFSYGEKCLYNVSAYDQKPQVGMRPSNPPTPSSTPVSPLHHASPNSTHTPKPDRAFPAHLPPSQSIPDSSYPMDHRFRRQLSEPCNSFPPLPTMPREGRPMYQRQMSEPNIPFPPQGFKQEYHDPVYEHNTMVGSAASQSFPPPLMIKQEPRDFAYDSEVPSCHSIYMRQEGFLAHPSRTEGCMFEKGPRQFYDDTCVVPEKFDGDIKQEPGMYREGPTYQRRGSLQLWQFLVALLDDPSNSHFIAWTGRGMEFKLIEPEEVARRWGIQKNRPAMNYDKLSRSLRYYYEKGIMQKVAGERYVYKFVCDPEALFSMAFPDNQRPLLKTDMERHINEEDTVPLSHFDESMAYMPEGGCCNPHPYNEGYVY
For a further experiment, the target named is T9, ERF (Homo sapiens, UniProt P50548 1-548).
T9 sequence: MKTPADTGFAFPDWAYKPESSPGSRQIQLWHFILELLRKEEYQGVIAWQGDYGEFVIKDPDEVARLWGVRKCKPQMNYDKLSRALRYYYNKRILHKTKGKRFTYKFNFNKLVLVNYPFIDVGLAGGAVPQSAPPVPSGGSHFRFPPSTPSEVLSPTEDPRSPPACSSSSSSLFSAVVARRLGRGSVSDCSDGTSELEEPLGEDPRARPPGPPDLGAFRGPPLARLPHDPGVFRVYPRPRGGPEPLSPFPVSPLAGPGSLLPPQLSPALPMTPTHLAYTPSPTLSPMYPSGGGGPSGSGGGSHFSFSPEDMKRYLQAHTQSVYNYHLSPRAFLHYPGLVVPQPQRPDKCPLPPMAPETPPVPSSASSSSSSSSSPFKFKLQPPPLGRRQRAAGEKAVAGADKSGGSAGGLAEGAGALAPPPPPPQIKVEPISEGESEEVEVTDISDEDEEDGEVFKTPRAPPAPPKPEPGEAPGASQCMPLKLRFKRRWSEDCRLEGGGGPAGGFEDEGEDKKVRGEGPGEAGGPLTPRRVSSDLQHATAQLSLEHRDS
The essentials: as §1

For the next experiment, the target named is T10, ETV3L (Homo sapiens, UniProt Q6ZN32 1-361).
T10 sequence: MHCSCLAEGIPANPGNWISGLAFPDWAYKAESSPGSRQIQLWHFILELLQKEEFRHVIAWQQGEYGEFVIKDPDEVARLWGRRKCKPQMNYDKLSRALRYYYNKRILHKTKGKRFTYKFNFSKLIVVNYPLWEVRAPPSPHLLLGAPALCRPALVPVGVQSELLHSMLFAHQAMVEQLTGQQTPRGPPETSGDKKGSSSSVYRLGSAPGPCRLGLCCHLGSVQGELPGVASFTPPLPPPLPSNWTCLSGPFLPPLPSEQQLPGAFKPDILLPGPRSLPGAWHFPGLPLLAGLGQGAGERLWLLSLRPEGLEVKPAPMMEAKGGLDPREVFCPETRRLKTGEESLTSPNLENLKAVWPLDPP
The essentials: as §1

The target of the next experiment is T11, ETS2 (Homo sapiens, UniProt P15036 1-469).
T11 sequence: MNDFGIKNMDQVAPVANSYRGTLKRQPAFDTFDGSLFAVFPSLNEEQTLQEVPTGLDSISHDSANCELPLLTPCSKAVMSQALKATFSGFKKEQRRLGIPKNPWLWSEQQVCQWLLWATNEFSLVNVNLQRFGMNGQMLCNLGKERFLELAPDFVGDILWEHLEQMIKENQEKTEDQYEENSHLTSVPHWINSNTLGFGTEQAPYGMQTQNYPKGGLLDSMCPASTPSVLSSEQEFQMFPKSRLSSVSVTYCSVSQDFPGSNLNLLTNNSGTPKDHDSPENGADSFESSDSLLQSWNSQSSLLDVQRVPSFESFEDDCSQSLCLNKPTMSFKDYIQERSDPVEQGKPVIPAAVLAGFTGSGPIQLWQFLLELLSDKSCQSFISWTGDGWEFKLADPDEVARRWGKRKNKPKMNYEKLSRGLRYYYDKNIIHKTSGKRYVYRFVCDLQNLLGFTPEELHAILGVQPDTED
The essentials:
as §1

The target in a further experiment is T12, SPDEF (Homo sapiens, UniProt O95238 1-335).
T12 sequence: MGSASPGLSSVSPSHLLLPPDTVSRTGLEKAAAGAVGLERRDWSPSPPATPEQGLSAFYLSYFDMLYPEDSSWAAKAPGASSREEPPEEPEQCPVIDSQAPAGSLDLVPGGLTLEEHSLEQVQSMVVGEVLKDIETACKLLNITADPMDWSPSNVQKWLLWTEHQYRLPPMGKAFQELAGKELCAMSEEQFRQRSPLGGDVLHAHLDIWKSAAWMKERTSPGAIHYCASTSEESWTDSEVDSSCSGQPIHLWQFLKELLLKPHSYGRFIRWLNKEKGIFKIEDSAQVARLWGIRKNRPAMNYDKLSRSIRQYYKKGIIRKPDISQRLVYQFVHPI
The essentials: as §1

For the next experiment, the target named is T13, ETV3 (Homo sapiens, UniProt P41162-2 1-143).
T13 sequence: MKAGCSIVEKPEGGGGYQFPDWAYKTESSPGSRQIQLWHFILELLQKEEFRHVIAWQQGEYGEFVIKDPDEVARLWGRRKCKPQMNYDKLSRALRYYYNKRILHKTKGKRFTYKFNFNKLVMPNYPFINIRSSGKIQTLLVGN
The essentials:
as §1

The next experiment addresses ETV6 (Homo sapiens, UniProt P41212 1-452). The essentials: as §1

SPIB, sequence (Q01892 whole entry): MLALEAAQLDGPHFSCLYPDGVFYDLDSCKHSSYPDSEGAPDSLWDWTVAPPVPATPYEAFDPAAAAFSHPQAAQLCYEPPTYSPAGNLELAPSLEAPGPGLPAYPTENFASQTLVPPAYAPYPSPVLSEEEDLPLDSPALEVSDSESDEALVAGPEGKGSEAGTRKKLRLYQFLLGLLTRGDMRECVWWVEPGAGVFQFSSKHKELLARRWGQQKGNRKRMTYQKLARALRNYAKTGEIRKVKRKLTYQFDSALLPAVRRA
ELF4, sequence (Q99607 whole entry): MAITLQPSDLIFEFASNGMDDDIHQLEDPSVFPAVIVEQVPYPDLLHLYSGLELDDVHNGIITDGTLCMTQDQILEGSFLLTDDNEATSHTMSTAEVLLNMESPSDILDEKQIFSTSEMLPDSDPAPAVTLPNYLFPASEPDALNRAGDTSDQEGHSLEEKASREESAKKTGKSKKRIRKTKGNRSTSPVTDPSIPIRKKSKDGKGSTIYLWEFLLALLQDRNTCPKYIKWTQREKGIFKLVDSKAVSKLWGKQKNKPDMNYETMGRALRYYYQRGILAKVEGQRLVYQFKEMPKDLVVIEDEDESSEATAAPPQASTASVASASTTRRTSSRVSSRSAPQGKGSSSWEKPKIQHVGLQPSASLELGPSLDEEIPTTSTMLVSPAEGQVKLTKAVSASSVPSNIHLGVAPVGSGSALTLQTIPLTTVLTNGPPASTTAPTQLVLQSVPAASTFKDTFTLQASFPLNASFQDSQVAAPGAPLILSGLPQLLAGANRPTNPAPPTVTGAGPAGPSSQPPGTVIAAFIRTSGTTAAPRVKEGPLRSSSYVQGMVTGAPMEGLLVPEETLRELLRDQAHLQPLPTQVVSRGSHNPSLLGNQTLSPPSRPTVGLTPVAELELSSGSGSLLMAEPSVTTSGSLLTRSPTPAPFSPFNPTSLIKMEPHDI
ETV6, sequence (P41212 whole entry): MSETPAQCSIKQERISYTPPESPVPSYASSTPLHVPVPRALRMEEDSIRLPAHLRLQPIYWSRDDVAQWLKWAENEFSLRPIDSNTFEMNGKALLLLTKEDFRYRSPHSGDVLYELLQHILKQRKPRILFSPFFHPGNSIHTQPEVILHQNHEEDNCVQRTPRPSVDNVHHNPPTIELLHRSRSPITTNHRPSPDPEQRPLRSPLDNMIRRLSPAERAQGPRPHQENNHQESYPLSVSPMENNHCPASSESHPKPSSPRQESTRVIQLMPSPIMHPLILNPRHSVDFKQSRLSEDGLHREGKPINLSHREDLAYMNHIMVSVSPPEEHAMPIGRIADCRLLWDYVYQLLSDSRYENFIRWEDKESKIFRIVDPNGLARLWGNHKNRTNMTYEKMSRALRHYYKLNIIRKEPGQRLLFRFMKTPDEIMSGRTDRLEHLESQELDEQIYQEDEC
ELF1, sequence (P32519 whole entry): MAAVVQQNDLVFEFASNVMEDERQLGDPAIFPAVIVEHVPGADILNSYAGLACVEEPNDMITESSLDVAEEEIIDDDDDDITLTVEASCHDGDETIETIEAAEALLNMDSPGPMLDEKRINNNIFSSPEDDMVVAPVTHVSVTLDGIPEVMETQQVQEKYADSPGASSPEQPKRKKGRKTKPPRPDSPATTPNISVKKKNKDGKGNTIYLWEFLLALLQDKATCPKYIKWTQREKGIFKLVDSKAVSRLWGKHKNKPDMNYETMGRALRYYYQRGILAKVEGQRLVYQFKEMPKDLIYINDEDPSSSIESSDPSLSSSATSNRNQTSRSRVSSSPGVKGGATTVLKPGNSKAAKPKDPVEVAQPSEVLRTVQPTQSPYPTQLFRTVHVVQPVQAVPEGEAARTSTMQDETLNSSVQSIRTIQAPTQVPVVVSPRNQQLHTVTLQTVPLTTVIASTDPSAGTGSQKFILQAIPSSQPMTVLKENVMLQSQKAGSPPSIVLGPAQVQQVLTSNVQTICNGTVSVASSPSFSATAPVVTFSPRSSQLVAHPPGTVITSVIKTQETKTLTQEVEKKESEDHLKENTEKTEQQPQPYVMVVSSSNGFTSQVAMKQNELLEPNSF

With CTAGCG, the binding signal with ELK1 was 1.12 fold enrichment (6-mer frequency, TF over GST control); in the experiment with GABPA, 1.32 fold enrichment (6-mer frequency, TF over GST control); with ERG, 1.19 fold enrichment (6-mer frequency, TF over GST control); in the experiment with ELF1, 1.11 fold enrichment (6-mer frequency, TF over GST control); with EHF, 1.18 fold enrichment (6-mer frequency, TF over GST control); with SPIB, 1.17 fold enrichment (6-mer frequency, TF over GST control). For the same sequence, the binding signal was 1.15 fold enrichment (6-mer frequency, TF over GST control) in the experiment with FEV; 1.22 fold enrichment (6-mer frequency, TF over GST control) with ETV5; 1.1 fold enrichment (6-mer frequency, TF over GST control) in the experiment with ELF4; 1.16 fold enrichment (6-mer frequency, TF over GST control) with ELK4; 1.09 fold enrichment (6-mer frequency, TF over GST control) with ETV2; 1.05 fold enrichment (6-mer frequency, TF over GST control) with ELF3. Further, the binding signal in the experiment with ETV1 is 1.17 fold enrichment (6-mer frequency, TF over GST control); in the experiment with ERF, 1.31 fold enrichment (6-mer frequency, TF over GST control); in the experiment with ETV3L it was 1.07 fold enrichment (6-mer frequency, TF over GST control); with ETS2 it was 1.18 fold enrichment (6-mer frequency, TF over GST control); with SPDEF, 1.1 fold enrichment (6-mer frequency, TF over GST control); in the experiment with ETV3, 1.15 fold enrichment (6-mer frequency, TF over GST control). Besides, the binding signal with ETV6 is 1.08 fold enrichment (6-mer frequency, TF over GST control).
